The full data set covers some 8,800 targets. This sample favours those with a hit. About 0.5% of all pairs of compound and target were hits.
How the values were obtained:
Experiment in all cases: log2 fold change, soluble protein after heating vs DMSO (PISA); higher = thermal stabilisation; K562 lysate, 10 uM; active = over 0.2 and 3.5 SD of the protein, either way, in both replicates (recomputed)
[1] = compound: NCC(=O)Nc1ccc(-n2nc(C(F)(F)F)cc2-c2ccc3c(ccc4ccccc43)c2)cc1
Summary of the method: (§1)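 To prepare the extract, K562 pellets were dounce-homogenised in PBS pH 7.4 with 1 mM MgCl2, giving crude material at 1 mg/mL protein. This was treated with 10 μM compound for 30 min, then heated in aliquots for 3 min over 48°C-58°C before pooling and addition of NP-40 to 0.5% at 4°C. Centrifugation at 21,000xg for 90 min left soluble protein in the supernatant, which TMTpro 16plex LC-MS/MS quantified with equalised channel sums. Results are log-two fold changes in thermal stability compared with solvent controls, from duplicates.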

vorinostat = compound: O=C(CCCCCCC(=O)Nc1ccccc1)NO [vorinostat]
Summary of the method: as §1

silmitasertib = compound: O=C(O)c1ccc2c(c1)nc(Nc1cccc(Cl)c1)c1ccncc12 [silmitasertib]
Summary of the method: as §1

[2] = compound: O=C1NC(=O)C(c2cnc3ccccn23)=C1c1cn2c3c(cc(F)cc13)CN(C(=O)N1CCCCC1)CC2
Summary of the method: as §1

entospletinib = compound: c1cn2cc(-c3ccc4cn[nH]c4c3)nc(Nc3ccc(N4CCOCC4)cc3)c2n1 [entospletinib]
Summary of the method: as §1

Measured: log2 fold change

STMN3 (UniProt Q9NZ72)
Sequence of UniProt Q9NZ72 (Q9NZ72 whole entry, looked up): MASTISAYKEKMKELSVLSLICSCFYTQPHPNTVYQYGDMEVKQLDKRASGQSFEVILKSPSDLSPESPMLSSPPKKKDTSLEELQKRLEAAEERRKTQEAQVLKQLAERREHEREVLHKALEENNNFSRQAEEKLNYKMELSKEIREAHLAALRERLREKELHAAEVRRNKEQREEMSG
inactive: [1] -0.028 | vorinostat 0.065 | silmitasertib -0.033 | [2] -0.004 | entospletinib 0.07

SPATA5L1 (UniProt Q9BVQ7)
Sequence of UniProt Q9BVQ7 (Q9BVQ7 whole entry, looked up): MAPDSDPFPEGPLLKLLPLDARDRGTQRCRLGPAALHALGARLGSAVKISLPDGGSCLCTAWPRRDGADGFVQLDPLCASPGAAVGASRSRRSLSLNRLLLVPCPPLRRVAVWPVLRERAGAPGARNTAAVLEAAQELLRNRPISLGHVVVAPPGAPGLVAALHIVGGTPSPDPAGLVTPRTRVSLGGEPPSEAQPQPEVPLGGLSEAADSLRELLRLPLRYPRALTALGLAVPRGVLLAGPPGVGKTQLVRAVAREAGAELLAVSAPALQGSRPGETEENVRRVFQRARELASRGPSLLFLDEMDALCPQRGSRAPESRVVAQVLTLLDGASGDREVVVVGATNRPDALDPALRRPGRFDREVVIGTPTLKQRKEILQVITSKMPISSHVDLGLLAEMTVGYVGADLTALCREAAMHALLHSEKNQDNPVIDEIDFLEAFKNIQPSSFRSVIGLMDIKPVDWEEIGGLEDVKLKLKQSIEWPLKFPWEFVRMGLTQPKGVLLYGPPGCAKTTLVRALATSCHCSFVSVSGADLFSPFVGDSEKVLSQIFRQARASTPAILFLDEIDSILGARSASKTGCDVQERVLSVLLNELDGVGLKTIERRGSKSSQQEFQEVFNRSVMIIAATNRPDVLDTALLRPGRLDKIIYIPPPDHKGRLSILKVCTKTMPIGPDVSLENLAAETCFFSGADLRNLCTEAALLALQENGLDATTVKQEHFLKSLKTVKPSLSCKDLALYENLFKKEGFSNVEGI
inactive: [1] 0.029 | silmitasertib 0.138 | [2] 0.035 | entospletinib -0.021
active: vorinostat -0.408

SPC25 (UniProt Q9HBM1)
Sequence of UniProt Q9HBM1 (Q9HBM1 whole entry, looked up): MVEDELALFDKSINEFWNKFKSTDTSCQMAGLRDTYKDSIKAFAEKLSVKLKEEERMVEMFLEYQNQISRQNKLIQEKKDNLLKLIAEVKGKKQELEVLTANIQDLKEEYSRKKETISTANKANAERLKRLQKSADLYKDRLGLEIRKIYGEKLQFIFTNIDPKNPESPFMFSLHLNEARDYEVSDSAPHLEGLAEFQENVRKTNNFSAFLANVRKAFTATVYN
active: vorinostat -0.266
inactive: [1] 0.026 | silmitasertib 0 | [2] 0.016 | entospletinib -0.004

SRRT (UniProt Q9BXP5)
Sequence of UniProt Q9BXP5 (Q9BXP5 whole entry, looked up): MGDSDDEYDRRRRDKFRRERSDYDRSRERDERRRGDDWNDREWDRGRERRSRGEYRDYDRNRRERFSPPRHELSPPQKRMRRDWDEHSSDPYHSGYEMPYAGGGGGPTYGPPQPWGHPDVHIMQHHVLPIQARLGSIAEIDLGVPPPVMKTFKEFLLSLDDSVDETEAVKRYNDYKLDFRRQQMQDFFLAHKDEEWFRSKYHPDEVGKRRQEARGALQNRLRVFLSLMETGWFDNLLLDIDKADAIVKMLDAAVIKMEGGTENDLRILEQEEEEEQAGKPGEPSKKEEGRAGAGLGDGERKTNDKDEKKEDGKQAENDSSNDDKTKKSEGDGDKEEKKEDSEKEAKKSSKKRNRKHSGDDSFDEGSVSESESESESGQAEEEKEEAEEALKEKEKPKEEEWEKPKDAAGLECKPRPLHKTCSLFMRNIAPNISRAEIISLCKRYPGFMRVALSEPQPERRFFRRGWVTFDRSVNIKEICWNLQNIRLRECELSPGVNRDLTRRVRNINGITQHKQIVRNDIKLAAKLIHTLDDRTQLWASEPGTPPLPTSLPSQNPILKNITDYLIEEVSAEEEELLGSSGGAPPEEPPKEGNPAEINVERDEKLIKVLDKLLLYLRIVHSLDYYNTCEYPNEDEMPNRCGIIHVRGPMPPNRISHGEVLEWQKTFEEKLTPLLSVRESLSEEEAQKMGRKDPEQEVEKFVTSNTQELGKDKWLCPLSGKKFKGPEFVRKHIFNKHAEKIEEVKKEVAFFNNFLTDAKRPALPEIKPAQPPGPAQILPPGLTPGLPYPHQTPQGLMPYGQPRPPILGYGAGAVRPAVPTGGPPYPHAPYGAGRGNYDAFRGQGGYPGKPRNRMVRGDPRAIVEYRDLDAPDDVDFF
active: vorinostat -0.373
inactive: [1] -0.036 | silmitasertib 0.044 | [2] -0.008 | entospletinib 0.032

SMARCAD1 isoform 2 (UniProt Q9H4L7)
Sequence of UniProt Q9H4L7 (Q9H4L7 whole entry, looked up): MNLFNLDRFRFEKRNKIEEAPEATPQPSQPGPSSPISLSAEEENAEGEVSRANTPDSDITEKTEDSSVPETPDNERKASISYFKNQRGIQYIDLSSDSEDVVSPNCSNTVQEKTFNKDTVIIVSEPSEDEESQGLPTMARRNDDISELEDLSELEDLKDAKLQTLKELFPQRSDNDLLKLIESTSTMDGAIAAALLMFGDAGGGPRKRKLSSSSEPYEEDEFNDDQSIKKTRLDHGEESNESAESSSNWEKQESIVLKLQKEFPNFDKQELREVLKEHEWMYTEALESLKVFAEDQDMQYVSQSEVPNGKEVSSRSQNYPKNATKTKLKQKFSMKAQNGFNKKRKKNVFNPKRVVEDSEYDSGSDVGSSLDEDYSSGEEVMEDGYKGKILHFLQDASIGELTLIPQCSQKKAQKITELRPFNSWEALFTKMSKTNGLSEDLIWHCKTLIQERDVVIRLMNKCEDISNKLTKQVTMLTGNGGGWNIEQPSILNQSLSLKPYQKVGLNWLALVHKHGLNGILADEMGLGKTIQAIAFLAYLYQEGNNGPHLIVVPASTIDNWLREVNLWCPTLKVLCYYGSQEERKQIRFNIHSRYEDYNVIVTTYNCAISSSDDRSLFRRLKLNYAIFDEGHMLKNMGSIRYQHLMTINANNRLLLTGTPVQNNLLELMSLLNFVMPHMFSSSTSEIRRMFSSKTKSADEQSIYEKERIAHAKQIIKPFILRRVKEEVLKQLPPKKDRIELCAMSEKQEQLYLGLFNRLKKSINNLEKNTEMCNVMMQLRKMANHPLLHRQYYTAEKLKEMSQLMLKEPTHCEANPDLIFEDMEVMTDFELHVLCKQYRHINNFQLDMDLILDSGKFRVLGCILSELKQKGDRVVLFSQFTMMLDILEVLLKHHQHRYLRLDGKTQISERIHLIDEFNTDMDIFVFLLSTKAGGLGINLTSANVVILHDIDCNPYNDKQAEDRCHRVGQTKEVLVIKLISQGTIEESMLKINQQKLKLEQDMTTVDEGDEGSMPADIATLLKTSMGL
inactive: [1] -0.005 | silmitasertib 0.012 | [2] 0.014 | entospletinib 0.013
active: vorinostat -0.27

SPATS2 (UniProt Q86XZ4)
Sequence of UniProt Q86XZ4 (Q86XZ4 whole entry, looked up): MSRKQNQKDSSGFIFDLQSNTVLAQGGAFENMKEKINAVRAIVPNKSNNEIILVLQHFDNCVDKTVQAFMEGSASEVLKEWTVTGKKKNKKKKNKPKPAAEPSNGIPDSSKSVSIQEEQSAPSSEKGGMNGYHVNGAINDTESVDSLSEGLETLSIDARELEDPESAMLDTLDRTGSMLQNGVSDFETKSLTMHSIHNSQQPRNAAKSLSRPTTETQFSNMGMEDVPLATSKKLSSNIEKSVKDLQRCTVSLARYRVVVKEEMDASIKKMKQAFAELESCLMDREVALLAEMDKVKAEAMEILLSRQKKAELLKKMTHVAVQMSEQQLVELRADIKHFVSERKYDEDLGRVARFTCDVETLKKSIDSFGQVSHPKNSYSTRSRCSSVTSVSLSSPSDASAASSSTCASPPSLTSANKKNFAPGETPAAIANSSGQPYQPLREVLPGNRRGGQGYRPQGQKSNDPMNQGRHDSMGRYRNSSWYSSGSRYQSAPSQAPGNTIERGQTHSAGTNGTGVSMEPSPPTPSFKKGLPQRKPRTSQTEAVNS
inactive: [1] -0.047 | silmitasertib 0.002 | [2] -0.049 | entospletinib 0.176
active: vorinostat -0.507

SPNS1 (UniProt Q9H2V7)
Sequence of UniProt Q9H2V7 (Q9H2V7 whole entry, looked up): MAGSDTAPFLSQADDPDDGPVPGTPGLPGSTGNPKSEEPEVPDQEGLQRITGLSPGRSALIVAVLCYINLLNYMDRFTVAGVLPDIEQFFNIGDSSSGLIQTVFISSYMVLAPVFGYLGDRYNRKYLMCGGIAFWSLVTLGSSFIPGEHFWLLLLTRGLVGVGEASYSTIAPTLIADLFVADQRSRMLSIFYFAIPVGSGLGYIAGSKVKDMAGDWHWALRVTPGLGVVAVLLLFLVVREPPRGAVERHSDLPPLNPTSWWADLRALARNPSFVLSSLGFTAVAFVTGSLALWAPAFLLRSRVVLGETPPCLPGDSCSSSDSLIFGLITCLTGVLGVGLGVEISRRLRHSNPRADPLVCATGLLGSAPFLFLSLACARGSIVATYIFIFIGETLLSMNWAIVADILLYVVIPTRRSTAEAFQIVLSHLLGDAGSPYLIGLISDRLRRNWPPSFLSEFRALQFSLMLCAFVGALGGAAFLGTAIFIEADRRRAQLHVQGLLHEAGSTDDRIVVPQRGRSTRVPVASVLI
inactive: [1] 0.086 | vorinostat -0.022 | silmitasertib 0.033 | [2] -0.025 | entospletinib -0.045

SMG1 (UniProt Q96Q15)
active: vorinostat -0.348
inactive: [1] 0.005 | silmitasertib 0.011 | [2] -0.006 | entospletinib -0.007

SLC22A18 (UniProt Q96BI1)
Sequence of UniProt Q96BI1 (Q96BI1 whole entry, looked up): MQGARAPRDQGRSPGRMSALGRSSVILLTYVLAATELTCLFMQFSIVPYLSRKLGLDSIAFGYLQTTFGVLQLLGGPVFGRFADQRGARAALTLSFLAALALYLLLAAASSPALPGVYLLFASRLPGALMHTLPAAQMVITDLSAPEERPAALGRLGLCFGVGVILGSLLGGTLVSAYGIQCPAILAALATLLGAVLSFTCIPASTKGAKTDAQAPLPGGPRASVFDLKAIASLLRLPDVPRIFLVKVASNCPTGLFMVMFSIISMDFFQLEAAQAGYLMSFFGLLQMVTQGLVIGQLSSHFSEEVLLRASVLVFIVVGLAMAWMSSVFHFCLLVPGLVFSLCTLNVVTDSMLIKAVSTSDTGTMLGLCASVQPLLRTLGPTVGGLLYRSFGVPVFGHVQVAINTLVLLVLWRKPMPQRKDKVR
inactive: [1] -0.136 | vorinostat -0.044 | silmitasertib 0.006 | [2] 0.004 | entospletinib 0.013

From the supplement of paper PMC10849652
